Results filed as inconclusive are left out. A call without a number means that no potency is given here. Activity calls are given as the source filed them. Calls follow the shape of the dose curve; as a rule, active = well fitted cell-killing curve with a large enough effect in the repeat runs (not every such curve was filed as active); inconclusive = weak or mixed curves, or effect the other way; inactive = no such curve, though single readings can be large or run the other way.
assay: qHTS assay to identify small molecule antagonists of the estrogen related receptor signaling pathway with the pleiotropic PPARgamma coactivator (PGC) from Tox21 10K library - cell viability counter screen (AID 1224840); settings: PGC/ERR reporter cells viability, CellTiter-Fluor, 17.5 h; series mostly up to 92.4 µM; also: nearly all actives have a fitted effect of over 40% in size
Excerpt: National Center for Advancing Translational Sciences [NCATS]
NIH Chemical Genomics Center [NCGC]
U.S. Environmental Protection Agency [EPA]
National Institutes of Environmental Health Sciences [NIEHS]
National Toxicology Program [NTP]
U.S. Food and Drug Administration [FDA]
Estrogen related receptors (ERRs), the first orphan nuclear receptors discovered, play an important role in the control of cellular energy metabolism. ERRs are required for high-energy production in response to the environmental challenges. The pleiotropic PPARgamma coactivator (PGC) is a major partner of ERR and a key regulator in energy homeostasis. Together they have been implicated in the etiology of metabolic disorders such as Type 2 diabetes and metabolic syndrome. ERR-alpha was also identified as an adverse marker for breast cancer progression; ERR-alpha-positive tumors have a poor prognosis. To screen and to identify environmental compounds that perturb the ERR and PGC/ERR signaling pathways could provide valuable information for potential therapeutic or preventive measures in the treatment of metabolic disease. To differentiate true PGC/ERR antagonists or agonist from cytotoxic substances, the assay is multiplexed with cell viability assay.
Tox21 Assay Protocol Summary:
The PGC/ERR cells were dispensed at 2,000 cells/5 ul/well in 1536-well white plates using a Multidrop dispenser. After the assay plates were incubated at a 37 C/5% CO2 incubator for 6 hours, 23 nL of compounds dissolved in DMSO, positive and negative controls or DMSO only was transferred to the assay plate by a pin tool. The plates were incubated at 37 C for 17.5 hours. 1 ul/well of CellTiter-Fluor reagent was added into the assay plates using a Flying Reagent Dispenser. After 30-minute incubation at 37 C/5% CO2, the fluorescence intensity in the plates was measured using a ViewLux plate reader.

**Q.** For `CNc1ccccc1`, which Potency is on record?
**A.** inactive

**Q.** Which Potency does the source give for `CS(C)=O` here?
**A.** inactive

**Q.** For `COc1ccnc2c1CCCCC2S(=O)c1nc2ccccc2[nH]1` (stereo not given), which Potency is on record?
**A.** inactive

**Q.** For `CC(C)(Cc1c[nH]c2ccccc12)NCC(O)COc1ccccc1C#N` (stereo not given), which Potency is on record?
**A.** inactive

**Q.** Which Potency does the source give for `CCCCCCOC(=O)c1ccccc1` here?
**A.** inactive

**Q.** Which Potency does the source give for `C[C@]12CCC(=O)C=C1[C@@H]1C[C@@H]1[C@H]1[C@@H]3[C@@H]4C[C@@H]4[C@@]4(CCC(=O)O4)[C@@]3(C)CC[C@@H]12` here?
**A.** inactive

**Q.** With `CCCCCCCCCCCCCCCCN` as the compound, how does the Potency read?
**A.** inactive

**Q.** With `CCc1c(C)[nH]c2c1C(=O)C(CN1CCOCC1)CC2` (stereo not given) as the compound, how does the Potency read?
**A.** inactive

**Q.** For `O=C(O)c1ccncc1`, which Potency is on record?
**A.** inactive

**Q.** For `O=C(O)c1ccc2cc(O)ccc2c1`, which Potency is on record?
**A.** inactive

**Q.** For `FC1(F)C(F)(F)C(F)(F)C2(F)C(F)(C1(F)F)C(F)(F)C(F)(F)C1(F)C(F)(F)C(F)(F)C(F)(F)C(F)(F)C12F` (stereo not given), which Potency is on record?
**A.** inactive

**Q.** For `C=C[Si]1(C)O[Si](C)(C=C)O[Si](C)(C=C)O[Si](C)(C=C)O1` (stereo not given), which Potency is on record?
**A.** inactive

**Q.** With `CC(COc1ccccc1)NC(C)C(O)c1ccc(O)cc1` (stereo not given) as the compound, how does the Potency read?
**A.** inactive

**Q.** Which Potency does the source give for `CCCc1ccc(OC)cc1` here?
**A.** inactive

**Q.** Which viability change, negative = cytotoxic does the source give for `CCCCCCCCCCCCCCCCCCCl` here?
**A.** 10.7% [at 8.39 µM] (inactive)

**Q.** Which Potency does the source give for `Cc1nc(C)c(C)nc1C` here?
**A.** inactive

**Q.** With `CCC(C)C1N=C(C)C(C)S1` (stereo not given) as the compound, how does the Potency read?
**A.** inactive

**Q.** For `CCCOC(C)=O`, which Potency is on record?
**A.** inactive

**Q.** For `CC1(C)CC(=O)CC(C)(C)N1`, which Potency is on record?
**A.** inactive

**Q.** For `Clc1cccc(C(c2ccc3nc[nH]c3c2)n2ccnc2)c1` (stereo not given), which Potency is on record?
**A.** inactive

**Q.** With `C=CC(C)CCC=C(C)C` (stereo not given) as the compound, how does the Potency read?
**A.** inactive

**Q.** For `c1ccc(CN(Cc2ccccc2)Cc2ccccc2)cc1`, which Potency is on record?
**A.** inactive

**Q.** Which Potency does the source give for `Cc1c(-c2cccnc2)c2ccccc2n1CCCCC(=O)O` here?
**A.** inactive

**Q.** For `CC1(COc2ccc(CC3SC(=O)NC3=O)cc2)CCCCC1` (stereo not given), which Potency is on record?
**A.** inactive

**Q.** With `CCCCCCCCC(=O)OCC(C)OC(=O)CCCCCCCC` (stereo not given) as the compound, how does the Potency read?
**A.** inactive

**Q.** Which Potency does the source give for `CC(=O)Nc1ccn(C2COC(COC(=O)c3ccccc3)O2)c(=O)n1` (stereo not given) here?
**A.** inactive

**Q.** Which Potency does the source give for `O=C(O)COCC(=O)O` here?
**A.** inactive

**Q.** Which Potency does the source give for `COC(=O)C(C)(C)C` here?
**A.** inactive

**Q.** With `C(/C=C/C=C/Nc1ccccc1)=Nc1ccccc1` as the compound, how does the Potency read?
**A.** inactive

**Q.** For `CC(C)(C)c1cc(C=O)cc(C(C)(C)C)c1O`, which Potency is on record?
**A.** inactive

**Q.** With `CCn1nc(Cc2ccccc2)cc1C1CCN(C[C@H]2C[C@H](N(C)[C@@H](C(=O)O)C(C)C)C[C@@H]2c2cccc(F)c2)CC1` as the compound, how does the Potency read?
**A.** inactive

**Q.** Which Potency does the source give for `COc1ccc(/C(C)=C/C(=O)O)c(OC)c1` here?
**A.** inactive

**Q.** Which Potency does the source give for `Cc1ccc(NC(=O)c2ccc(CN3CCN(C)CC3)cc2)cc1Nc1nccc(-c2cccnc2)n1` here?
**A.** inactive

**Q.** With `Cc1c(Nc2ncccc2C(=O)O)cccc1C(F)(F)F` as the compound, how does the Potency read?
**A.** inactive

**Q.** For `CC(=O)Nc1cccc(N)c1`, which Potency is on record?
**A.** inactive

**Q.** With `SCCOCCOCCS` as the compound, how does the Potency read?
**A.** inactive

**Q.** For `C=Cc1ccc(C=C)cc1`, which Potency is on record?
**A.** inactive

**Q.** With `C/C(=C(\CCO)SS/C(CCO)=C(\C)N(C=O)Cc1cnc(C)nc1N)N(C=O)Cc1cnc(C)nc1N` as the compound, how does the Potency read?
**A.** inactive

**Q.** For `C1=COCCC1`, which Potency is on record?
**A.** inactive

**Q.** With `O=C(O)c1ccccc1-n1cc(C(=O)O)c(=O)c2cc(Nc3c(F)cc(F)cc3Cl)c(Cl)cc21` as the compound, how does the Potency read?
**A.** inactive
